From PubChem BioAssay AID434973 (Sanford-Burnham Center for Chemical Genomics, 2010)
The campaign covered roughly 330,000 compounds. About 4,900 (1.5%) were called active. For the sample, actives were picked, then their nearest neighbours and some compounds at random. Unmarked numbers belong to inactive results.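 How the source made its calls: active means inhibition above about 50% at the single test dose (limit read from the data); inactive means the rest.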

What follows are compounds tested against Sentrin-specific protease 7 (Homo sapiens) (UniProt Q9BQF6) (assay: blockers of human SENP7 peptidase activity – biochemical, luminescence, uHTS, primary screen (AID 434973;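 further: plate controls were DMSO with enzyme for no effect and no enzyme buffer wells for full effect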)). Conditions: recombinant SENP7, Z-RLRGG-aminoluciferin luminescence, 40 min; at 5 µM; stronger effect = higher value.

For `COc1ccc([N+](=O)[O-])cc1N(CC(O)CN(CC(C)C)CC(C)C)S(=O)(=O)c1ccc(C)cc1` (stereo not drawn), which inhibition is on record?
Its inhibition is 3.08%.

With `COc1ccc(C2=NS(=O)(=O)N(C)C(C(=O)N3CCCCC3)=C2)cc1` as the compound, how does the inhibition read?
The inhibition was -5.66%.

With `Cc1noc(C)c1/C=N/Nc1ccc2ccccc2n1` as the compound, how does the inhibition read?
The inhibition was 52.5% (active).

How did the inhibition turn out when `Cc1ccc(C(=O)NNC(=O)c2ccc3c(c2)OCCO3)cc1` was run?
Its inhibition is 6.51%.

How did the inhibition turn out when `C/C(=N\NC(=O)CC(C)C)c1c(C(F)(F)F)[nH]n(-c2nc3ccccc3s2)c1=O` was run?
The inhibition was 98.7% (active).

With `O=C(Nc1ccn(Cc2ccccc2F)n1)c1ccc(COc2ccc(Cl)cc2Cl)o1` as the compound, how does the inhibition read?
The inhibition was -4.47%.

How did the inhibition turn out when `CCSc1nnc(NC(=O)c2ccc(C)cc2)s1` was run?
Its inhibition is 52.7% (active).

Which inhibition does the source give for `O=C(COC(=O)c1ccc(F)cc1)Nc1ccc2c(c1)OCO2` here?
Its inhibition is -9.15%.

With `CN(CC(=O)Nc1ccc(F)cc1)CC(=O)N1CCCCC1` as the compound, how does the inhibition read?
Its inhibition is 4.6%.

`CCn1cc(C(=O)NCCCN2CCCCCC2)c(=O)c2cc(S(=O)(=O)N3CCc4ccccc4C3)ccc21` was tested. Which inhibition did it give?
Its inhibition is 7.21%.

How did the inhibition turn out when `[O-][N+]12CCCCC1CCCC2CO` (stereo not drawn) was run?
The inhibition was 5.46%.

For `COc1ccc(N(C(=O)c2snc(C(N)=O)c2N)C(C(=O)NC2CCCC2)c2ccco2)cc1OC` (stereo not drawn), which inhibition is on record?
The inhibition was -9.37%.

For `Cc1cccc(C)c1Nc1nnc(SCC(=O)Nc2sccc2C#N)s1`, which inhibition is on record?
The inhibition was 8.73%.

With `Cc1cc(C(=O)NNC(=O)c2ccccc2O)c(C)o1` as the compound, how does the inhibition read?
The inhibition was 9.67%.

With `CCOC(=O)c1cc(S(=O)(=O)NCCc2ccc(OC)c(OC)c2)cn1C` as the compound, how does the inhibition read?
The inhibition was 7.17%.

For `COc1cc(OC)cc(/C(N)=N/O)c1`, which inhibition is on record?
Its inhibition is 0.905%.

For `O=C(c1cc(COc2c(F)cccc2F)on1)N1CCSCC1`, which inhibition is on record?
Its inhibition is 0.456%.

`Cc1cccc(NC(=O)/C=C/c2ccc3c(c2)OCO3)n1` was tested. Which inhibition did it give?
Its inhibition is 78% (active).

Which inhibition does the source give for `CCCS(=O)(=O)N1CCCC(C(=O)NCCN2CCCCC2C)C1` (stereo not drawn) here?
The inhibition was 4.11%.

`O=C(O)c1ccc(/C=N/Nc2nc(N3CCCCC3)nc(N3CCCCC3)n2)cc1` was tested. Which inhibition did it give?
The inhibition was -3.32%.

With `COc1ccc(OC)c(CNC(=O)c2cc(=O)[nH]c3ccc(S(=O)(=O)N4CCCC4)cc23)c1` as the compound, how does the inhibition read?
Its inhibition is 0.442%.

With `O=c1[nH]c(CCl)nc2cc(-c3ccc(Cl)cc3)sc12` as the compound, how does the inhibition read?
Its inhibition is 63.1% (active).

For `COc1ccc(C(CNCC(=O)Nc2ccccc2F)N(C)C)cc1` (stereo not drawn), which inhibition is on record?
The inhibition was 2.72%.

How did the inhibition turn out when `O=C(c1ccc(CS(=O)(=O)c2ccccc2)o1)N1CCN(c2ccccc2)CC1` was run?
Its inhibition is -0.219%.

With `COc1ccc(CNC(=O)Cc2ccc(-c3ccccc3)cc2)cc1OC` as the compound, how does the inhibition read?
The inhibition was -4.04%.

How did the inhibition turn out when `Cc1ccc(-n2nc(-c3ccco3)cc2C(=O)NCc2cccnc2)cc1` was run?
Its inhibition is 0.29%.

With `CC(=O)c1sc(N/N=C\c2ccc(C)cc2)nc1C` as the compound, how does the inhibition read?
The inhibition was 17.2%.

How did the inhibition turn out when `CC1CN(/C=C/C(=O)C(F)(F)F)CC(C)O1` (stereo not drawn) was run?
The inhibition was 1.13%.
